Data published in PubChem BioAssay (NCATS).
Records with an inconclusive call do not appear. Where a call stands in place of a potency, no number is given. The source made the active and inactive calls. Calls come from the whole dose curve; as a rule, active = well fitted curve in the direction sought with a large enough effect; inconclusive = small, poorly fitted or top-dose-only effect, or another doubt; inactive = no such curve, though single readings can be large or run the other way. Starred links: 1 amine or outer side, 2 acyl side, 3 side chain; linkers in the order of their positions; H or OH if unused. Positions of bridges follow the written chain, without caps; N, C: chain ends. Non-standard residues stand in square brackets, D forms with d. Residues, ends and D or L forms follow the SMILES beside them. ξ: configuration not given here. *: point of attachment. X3 = C[C@@H](Oc1ccc([C@H](N[*:1])C(=O)[*:2])cc1)[C@]1(/C=C\C(=O)[*:3])CO1; d(aIle) = CC[C@H](C)[C@@H](N)C(=O)O; X2 = CC(C)[C@@H](O)C(C)C(=O)*; ξNMeF = CNC(Cc1ccccc1)C(=O)O; ξT = CC(O)C(N)C(=O)O; ξS = NC(CO)C(=O)O

Experiment: qHTS for inhibitors of Wild type Zika virus screened against the NCATS CANVASS Library (AID 1347396)
Settings: Vero cells, Zika virus CPE, CellTiter-Glo, 72 h; series mostly up to 45.9 µM
Source text: Natural products and their derivatives continue to be wellsprings of nascent therapeutic potential. However, many laboratories have limited resources for biological evaluation, leaving their previously isolated or synthesized compounds largely or completely untested. To address this issue, the Canvass library of natural products was assembled (https://tripod.nih.gov/canvass), in collaboration with academic and industry researchers, for quantitative high-throughput screening (qHTS) across a diverse set of cell-based and biochemical assays. The pure (>85% purity by liquid chromatography/mass spectrometry [LC/MS]) Canvass library of 346 natural products were submitted by 45 academic laboratories and companies around the world. We collected pure natural products to circumvent deconvolution and structure elucidation due to time and resource limitations. The library was formatted into 1536-well plates and evaluated in 50 qHTS (in an 11-pnt concentration series) bioassays with broad scope of disease-relevant mechanisms. The resulting data set from 50 different assays was then systematically analyzed to identify overall trends and specific natural products with interesting biological activities. Reported herein are the results of each individual qHTS and their corresponding assay protocol. Vero cells were infected with wild type Zika virus and at 72 hours post-infection viral cytotoxicity was assayed using CellTiter Glo. National Center for Advancing Translational Sciences (NCATS), Rockville, MD National Institute of Health (NIH), Bethesda, Maryland
Zika virus infection assay protocol: 1. In a white-solid bottom 1536-well tissue culture plate (Corning 7494), 3 uL of Vero 766 cells derived (African Green Monkey) were dispensed using a Multidrop Combi (Thermo Fisher Scientific) at a final concentration of 1000 cells / well. 2. The assay plates were incubated overnight at 37C, 5% CO2, 95% humidity to acclimate and attach. 3. […] of compounds (in DMSO; columns 5-48) were pin transferred into the assay plates using the Kalypsis pin tool (Wako USA) equipped with a 1536-well pin heads. This yields a final concentration range of 0.001 - 77 uM. 4. In a biosafety cabinet, the desired MOI Zika virus was calculated and 2 uL of 2.5x Zika virus was dispensed into columns 1, 2 and 5 - 48 using the Multidrop Combi dispenser. Two microliters of media + vehicle was dispensed into columns 3 and 4 as positive controls (no infection, 100% inhibition). The assay plates were sealed with breathable film. 5. The assay plates were incubated for 72 hours at 37C, 5% CO2, 95% humidity. 6. In a biosafety cabinet, the seals were removed by Xpeel Automated Plate Seal Remover (Brooks Life Sciences) and 2.5 uL of CellTiter Glo reagent (Promega) was dispensed into the wells (columns 1 - 48, rows 1 - 32). 7. Luminescence signal was obtained via the ViewLux plate reader (Perkin Elmer) using the clear emission filter and 1x binning, 2 seconds exposure settings.
Potency is the fitted concentration of half-maximal effect.

| Compound | Potency |
| --- | --- |
| CCCCC1CC[C@H]2CCCC(CCC)N12 (stereo partly specified) | inactive |
| CCC(=O)N[C@@H](C[C@H](C)C(Cl)(Cl)Cl)C(=O)N1C(=O)C=C(OC)[C@@H]1C[C@H](C)C(Cl)Cl | inactive |
| CC[C@H]1CN2CCc3c([nH]c4cccc(OC)c34)[C@@H]2C[C@@H]1/C(=C\OC)C(=O)OC | inactive |
| CO[C@@]12c3c(C)cc(O)c4c(=O)occ(c34)C(=O)[C@@H]1[C@]13COC(=O)c4c(O)cc(C)c(c41)C(=O)[C@H]2[C@@H]3OC(C)=O | inactive |
| C[C@]12CC(O)C3[C@@H](CC[C@@H]4C[C@@H](O)CC[C@]34CO)[C@@]1(O)CC[C@@H]2C1=CC(=O)OC1 (stereo partly specified) | inactive |
| C=CC(C)(C)[C@@]12C[C@H]3C(=O)N/C(=C/c4cnc[nH]4)C(=O)N3[C@@H]1Nc1ccccc12 | inactive |
| C[N+](C)(C)CCc1c[nH]c2ccccc12 | inactive |
| COC1=C(C2=C(OC)C(=O)c3cc4c(c(O)c3C2=O)C(=O)O[C@H](C)C4)C(=O)c2c(cc3c(c2O)C(=O)O[C@H](C)C3)C1=O | inactive |
| C[C@]12CC(O)C3[C@@H](CCC4C[C@@H](O)CC[C@@]43CO)[C@@]1(O)CC[C@@H]2C1=CC(=O)OC1 (stereo partly specified) | inactive |
| C=C[C@]12C=CCN3CC[C@@]4(c5ccccc5NC(=O)[C@@H]4C1)[C@@H]32 | inactive |
| CC[C@H](C)[C@H]1NC(=O)[C@@H](NC(=O)C(C)[C@H](O)C(C)C)[C@@H](C)OC(=O)C2COC(=O)CNC(=O)/C=C\[C@]3(CO3)[C@@H](C)Oc3ccc(cc3)[C@H](NC1=O)C(=O)N(C)C(Cc1ccccc1)C(=O)NC(C(C)O)C(=O)N2 (stereo partly specified) (X2-T[d(aIle)][X3][ξNMeF][ξT][ξS]; ester 1-C; linker 3-6 via G) | inactive |
| C/C=C1/CN2CC[C@]34C(=C(C(=O)OC)[C@H]1C[C@H]23)Nc1ccccc14 | inactive |
| c1ccc2nc3c(cc2c1)[nH]c1ccccc13 | inactive |
| CC[C@@H]1CN2CCc3c([nH]c4cccc(OC)c34)[C@@H]2C[C@@H]1/C(=C\OC)C(=O)OC | inactive |
| C=CC(C)(C)[C@@]12C[C@H]3C(=O)N/C(=C\c4cnc[nH]4)C(=O)N3[C@@H]1Nc1ccccc12 | inactive |
| C/C=C1/CN2CC[C@@]34c5ccccc5N(C)[C@@H]3[C@@H]2C[C@@H]1[C@H]4C(=O)OC | inactive |

| Compound | Potency |
| --- | --- |
| CC(C)CC1C(=O)O[C@H](C(C)C)C(=O)N(C)C(CC(C)C)C(=O)O[C@@H](C(C)C)C(=O)N(C)C(CC(C)C)C(=O)O[C@H](C(C)C)C(=O)N(C)C(CC(C)C)C(=O)O[C@@H](C(C)C)C(=O)N1C (stereo partly specified) | 14.7 µM (active) |
| C[C@]12CCC3[C@@H](CC[C@@H]4C[C@@H](O)CC[C@]34CO)[C@@]1(O)CC[C@@H]2C1=CC(=O)OC1 (stereo partly specified) | inactive |
| CC[C@@H]1CN2CCC3(Nc4cccc(OC)c4C3=O)[C@@H]2C[C@@H]1/C(=C\OC)C(=O)OC (stereo partly specified) | inactive |
| C=C[C@H]1CN2CCc3c([nH]c4cccc(OC)c34)[C@@H]2C[C@@H]1/C(=C\OC)C(=O)OC | inactive |
| CO[C@H]1C[C@H](O[C@H]2[C@@H](O)C[C@H](O[C@H]3CC[C@]4(C=O)[C@H]5CC[C@]6(C)C(C7=CC(=O)OC7)CC[C@]6(O)[C@@H]5CC[C@]4(O)C3)O[C@@H]2C)O[C@H](C)[C@H]1O[C@H]1C[C@@H](OC)[C@@H](O[C@@H]2O[C@H](CO)[C@@H](O)[C@H](O)[C@H]2O)[C@@H](C)O1 (stereo partly specified) | inactive |
| C/C=C(\C)C(=O)O[C@@H]1[C@@H](O)[C@@H]2O[C@H]3[C@H](O[C@@H](CCCCC)CCCCCCC(=O)CCC(=O)OC[C@@H](O2)[C@H]1OC(=O)/C=C/c1ccccc1)O[C@H](C)[C@H](OC(C)=O)[C@@H]3O | inactive |
| COC1C(O)C(C)OC(OC2C(Oc3cccc4c(O)c5c(=O)oc6ccc(C)c7c(=O)oc(c34)c5c67)OC(C)C(O)C2O)C1O (stereo unspecified) | inactive |
| CO[C@H]1[C@H](O[C@H]2CC[C@]3(C=O)[C@H]4CC[C@]5(C)[C@@H](C6=CC(=O)OC6)CC[C@]5(O)[C@@H]4CC[C@]3(O)C2)O[C@H](C)[C@H](O)[C@@H]1OC | inactive |
| CO[C@@H](/C=C/CC/C=C/C(=O)O)[C@@H](O)[C@H](C)/C=C(\C)[C@H](O)[C@H](C)C(=O)CCCC1CC(=O)NC(=O)C1 | inactive |
| CC[C@]12C=CCN3CC[C@]4(C(=C(C(=O)OC)C1)Nc1ccccc14)[C@@H]32 | inactive |
| CCCC[C@@H]1CC[C@H]2CCCC(CCCO)N12 (stereo partly specified) | inactive |
| C/C(=C\[C@H](C)C(=O)C[C@H](O)CC1CC(=O)NC(=O)C1)[C@@H]1OC(=O)/C=C/CC/C=C/C=C/[C@@H]1C | inactive |
| O[C@H]1C=C[C@@]23CCN(Cc4cc5c(cc42)OCO5)[C@@H]3C1 | inactive |
| CCCC[C@@H](C)/C=C1/CN2CCC[C@H]2[C@@](C)(O)[C@@H]1O | inactive |
| C1=C2CCCN[C@H]2C2CC1[C@H]1CCCCN1C2 (stereo partly specified) | inactive |
